# Bioassay records (PubChem)
# Shown are actives, neighbours in structure and some others; about 18% of the full set was active somewhere.
# TDP1 inh – inhibitors of human tyrosyl-DNA phosphodiesterase TDP1 | Q9NUW8 | recombinant TDP1, AlphaScreen DNA substrate cleavage | Potency, µM (titrated, usually from 130 µM), inactives show at the highest dose activity change, negative = inhibition, hits mostly inhibitors | 350,000 compounds, 0.28% hits; note: potency is the fitted concentration of half-maximal effect; nearly all actives have a fitted effect of over 40% in size
#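 Steps: enzyme plus compound, 15 min RT; add biotin/phosphotyrosine-FITC oligonucleotide (15 nM final), react 5 min; add donor/acceptor beads (10 ug/ml final), 10 min; read AlphaScreen. Tdp1 at 1 nM final.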
# IL-1B inflam inh – inhibitors of inflammasome signaling (IL-1 beta secretion). THP-1 LPS/ATP IL-1B secretion, AlphaLISA, 16 h; active compounds read low. activity change, % at 57.5 µM. 360,000 compounds, 4.7% hits. AID 743279; in the data active = activity change below about -50%; inconclusive = mostly about -30% to -49%
#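 THP-1 cells pretreated 1 hr with compounds (up to 57.5 uM final), then stimulated with LPS (250 ng/mL final) plus ATP (1.25 mM final); secreted IL-1B measured by AlphaLISA after 16 hr, decreased signal indicating inhibition.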
# Six1-Eya2 blk – Six1/Eya2 interaction inhibition; 360,000 compounds, 0.56% hits; AlphaScreen GST-Six1/His-Eya2 binding, biochemical; active compounds read low; activity change, % (no concentration beside the values); in the data active = activity change below about -65%; inconclusive = mostly about -30% to -63%
# Target sequence (O00167 whole entry, looked up): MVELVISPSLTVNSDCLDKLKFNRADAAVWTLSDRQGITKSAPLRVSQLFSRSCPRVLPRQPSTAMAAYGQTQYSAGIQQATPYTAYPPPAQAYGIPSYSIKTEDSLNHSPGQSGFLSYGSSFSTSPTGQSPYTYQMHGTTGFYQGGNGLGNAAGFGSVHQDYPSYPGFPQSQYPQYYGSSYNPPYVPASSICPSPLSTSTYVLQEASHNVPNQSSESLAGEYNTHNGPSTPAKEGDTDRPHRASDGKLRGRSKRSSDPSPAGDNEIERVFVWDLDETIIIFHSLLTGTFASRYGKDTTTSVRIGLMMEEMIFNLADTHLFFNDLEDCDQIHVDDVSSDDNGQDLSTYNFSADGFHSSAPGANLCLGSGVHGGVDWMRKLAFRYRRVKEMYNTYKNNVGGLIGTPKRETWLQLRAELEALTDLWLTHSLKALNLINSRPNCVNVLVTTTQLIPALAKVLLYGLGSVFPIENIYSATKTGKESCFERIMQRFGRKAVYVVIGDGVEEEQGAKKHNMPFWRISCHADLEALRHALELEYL
# Target sequence (Q15475 whole entry, looked up): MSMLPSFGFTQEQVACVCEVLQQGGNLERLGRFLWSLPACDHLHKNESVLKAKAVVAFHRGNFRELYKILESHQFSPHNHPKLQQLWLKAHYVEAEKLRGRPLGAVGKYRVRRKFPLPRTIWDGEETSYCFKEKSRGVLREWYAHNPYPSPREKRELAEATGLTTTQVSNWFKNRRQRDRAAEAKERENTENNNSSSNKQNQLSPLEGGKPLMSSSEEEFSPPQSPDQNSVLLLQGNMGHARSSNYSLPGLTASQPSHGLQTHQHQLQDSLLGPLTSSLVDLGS
#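 Compounds are tested against tagged Six1 and Eya2 proteins bridged by glutathione donor and nickel acceptor beads; after a one-hour incubation at 37 °C without light, AlphaScreen emission is recorded.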
# CtBP-E1A blk – CtBP/E1A binding inhibition. AlphaScreen GST-E1A/His-CtBP binding, 1536-well; active compounds read low. activity change, % (no concentration beside the values). 340,000 compounds, 0.49% hits; in the data active = activity change below about -65%; inconclusive = mostly about -30% to -63%
#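 Steps: dispense buffer (Tris pH 8.0, NaCl 300 mM, TCEP 1 mM, BSA, Tween 20); add 5X protein mix (GST-E1A, His-CtBP, 125 nM each); pin 23 nL compound; 2 h at 37 °C, dark; add 5X beads (50 ug/mL); 1 h; read.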
# TDP1 cell noCPT – qHTS for Inhibitors of human tyrosyl-DNA phosphodiesterase 1 (TDP1): qHTS in cells in absence of CPT. DT40 Tdp1-/- hTDP1 cells, no CPT, ATP luminescence, 48 h. Potency, µM (top dose mostly 46.2 µM), without a hit: top-dose activity change, negative = growth inhibition, most hits filed as inhibitors. 420,000 compounds, 15% hits; note: potency is the fitted concentration of half-maximal effect; nearly all actives have a fitted effect of over 55% in size
#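 Chicken DT40 Tdp1-/- cells stably complemented with human TDP1 were seeded at 400 cells/well with DMSO in place of 20 nM camptothecin. After compound pinning, cells grew at least 48 hr at 37 °C; viability read by CellTiter-Glo luminescence.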
# DT40 TDP1 CPT – DT40-hTDP1 cell growth loss with CPT. 420,000 compounds, 12% hits. chicken DT40 Tdp1-/-;hTDP1 cells + 20 nM CPT, ATP luminescence, 48 h. Potency, µM (top dose mostly 46.2 µM), without a hit: at the top dose activity change, negative = growth inhibition, hits mostly inhibitors; note: potency is the fitted concentration of half-maximal effect; nearly all actives have a fitted effect of over 55% in size
#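 Chicken DT40 Tdp1-/- cells complemented with human TDP1, 400 cells/well, exposed to compounds plus 20 nM camptothecin for at least 48 h at 37 C; viability read as ATP content by CellTiter-Glo luminescence.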
# The depositor's hits bear a star; ? = inconclusive; nt = no result shown; [ ] = remark or other dose. Unless noted, calls come from the whole dose curve; as a rule, active = well fitted curve in the direction sought with a large enough effect; inconclusive = small, poorly fitted or top-dose-only effect, or another doubt; inactive = no such curve, though single readings can be large; an effect the other way counts as inactive or inconclusive. % is set by controls: 0 for no effect and ±100 for the full control effect.
SMILES,TDP1 inh,IL-1B inflam inh,Six1-Eya2 blk,CtBP-E1A blk,TDP1 cell noCPT,DT40 TDP1 CPT
COc1ccc(-c2csc(N3CCN(C(=O)c4ccccc4)CC3)n2)cc1,6.6%,-18.7,-16.4,-24.1,?,?
Cc1nn(-c2ccccc2)c2c1C(c1ccc(Cl)cc1)N(c1ccccc1)C(=O)N2 (centres undefined),7.8%,-14.2,1.6,-11.9,-25.5%,?
O=C(NCc1cccnc1)C1c2ccccc2C(=O)N1C1CCCC1 (centres undefined),4.3%,-1.3,1.2,4.3,-3.9%,-26.9%
Cc1cc(OCC(=O)OCC(=O)NC2CCCCC2C)ccc1Cl (centres undefined),1.5%,-6.4,3.4,2.0,9.5%,-1.9%
CCC(CC)=N/N=C/c1c(O)n(CC)c2cc(C3=NNC(=O)CC3)ccc12,4.4%,-10.8,?,-17.5,9.2µM*,?
COC(=O)c1cc(C)cc(=O)o1,-2.5%,-8.3,5.0,1.0,-4.5%,-2.6%
CCc1ncc(C(O)c2ccc(Cl)cc2)n1Cc1ccccc1 (centres undefined),nt,17.1,-2.9,-13.5,11.6µM*,18.4µM*
CCOc1ccccc1NC(=O)/C(C#N)=C/c1c(C)nn(-c2ccccc2)c1Cl,3.4%,-50.8*,3.1,4.8,?,?
COc1ccccc1NC(=O)Nc1ccc(C(=O)N2CCCCC2)cc1,4.8%,?,6.6,nt,20.6µM*,?
COCC(C)NS(=O)(=O)c1ccccc1 (centres undefined),-3.6%,1.7,-2.4,10.3,-2.9%,-23.3%
CSc1nnc(Cn2c(=O)sc3ccccc32)n1-c1ccccc1,8.6%,24.3,-2.2,-2.9,20.6µM*,20.6µM*
CCC(C)(C)NC(=O)C(c1ccc(F)cc1)N(Cc1ccco1)C(=O)CCC(=O)Nc1ccccn1 (centres undefined),4.1%,-9.8,1.3,-1.0,-39.1%,-3.8%
Cc1ccc(C)c(NC(=O)CCc2nc3cccnc3n2Cc2cccs2)c1,6.4%,nt,nt,nt,20.6µM*,18.4µM*
NCCCNc1ccc([N+](=O)[O-])cc1C(F)(F)F,-2.5%,-50.5*,-0.9,0.0,13µM*,-5.9%
CCOC(=O)N1CCN(CC(=O)Nc2cc(OC)c(OC)cc2C#N)CC1,8.9%,9.9,1.5,-26.3,-23.3%,0.6%
Cc1ccc(N2N=C(C(=O)O)CCC2=O)cc1Cl,nt,12.1,8.5,10.7,13.0%,3.4%
COc1ccc(-c2csc(NC(=O)c3ccccc3NS(=O)(=O)c3ccc(C)cc3)n2)cc1,2.3%,-21.3,-11.5,-13.1,14.6µM*,?
Cc1ccc(S(=O)(=O)N2CCOCC2)cc1C(=O)N1c2ccccc2Sc2ccccc21,4.7%,-7.1,-13.7,-12.3,23.1µM*,?
Cc1cccc(OCC(=O)NC2CCCc3ccccc32)c1C (centres undefined),0.6%,25.4,6.9,nt,16.4µM*,?
Cc1cc([N+](=O)[O-])nn1CCCC(=O)Nc1cc(Oc2ccccc2)cc([N+](=O)[O-])c1,2.6%,0.0,0.1,4.3,20.6µM*,16.4µM*
CC1(C)CC(=O)C2=C(C1)NC(Nc1nc3ccccc3o1)=NC21CCCCC1,1.0%,24.0,-1.2,7.9,23.1µM*,?
COc1ccc(NC(=O)C(CC(=O)O)Cc2ccccc2)cc1 (centres undefined),7.7%,-0.1,7.0,2.8,0.9%,-11.6%
Nc1c(Cl)ncnc1N1CCOCC1,-2.0%,35.8,2.9,3.1,-10.5%,-10.6%
CC(C)C(=O)N1CCC2(CC1)Oc1ccc(Cl)cc1C(=O)C21CC(c2ccccc2)=NO1 (centres undefined),4.7%,?,-8.4,-5.3,?,?
O=C(NC1CCCCC1)C(c1ccco1)N(C(=O)c1csnn1)c1ccc(Cl)cc1 (centres undefined),1.7%,-2.6,-3.4,-9.0,?,?
SMILES,TDP1 inh,IL-1B inflam inh,Six1-Eya2 blk,CtBP-E1A blk,TDP1 cell noCPT,DT40 TDP1 CPT
COc1ccc(-c2c(-c3cc(OC)cc(OC)c3)n(C)c3ccc(-c4cc(F)cc(OC)c4)cc23)cc1,1.5%,8.5,-9.2,-17.8,16.4µM*,?
N/C(=N\OC(=O)c1cc(-c2ccccc2)nc2ccccc12)c1ccccn1,9.0%,-26.2,-1.5,nt,11.6µM*,13µM*
CN1OC[C@@H]2CN(C(=S)NCCc3ccccc3)[C@H](c3ccc(N4CCCCC4)cc3)C[C@@H]21,nt,0.6,-17.0,-10.1,?,16.4µM*
COc1ccc2ccccc2c1CNCCN1CCOCC1,6.6%,3.6,7.6,5.6,-2.4%,-20.6%
CCNC(=O)C1(C)CCN(C(=O)c2ccc(F)c(Cl)c2)C1 (centres undefined),nt,22.5,-3.2,3.2,-16.6%,-1.5%
Oc1c(N=NC(=S)Nc2ccccc2F)c2ccccc2n1Cc1ccccc1,10.3%,-7.9,-20.3,-18.6,5.8µM*,7.31µM*
CC(=O)c1ccc(NC(=O)c2ccc3c(=O)n4c(nc3c2)CCCCC4)cc1,1.5%,-12.6,-6.8,-22.2,?,?
COc1ccc(C2c3c(ncn(CCN4CCOCC4)c3=N)Oc3ccc4ccccc4c32)cc1OC (centres undefined),5.7%,-87.5*,4.9,-12.4,?,?
CC(=O)Nc1cc(-c2cccc(F)c2)cn2c(-c3ccc(F)cc3)cnc12,nt,6.5,-2.6,-4.0,23.1µM*,?
CCN(CC1COc2ccccc2O1)C(=O)c1ccc(Cl)c(S(=O)(=O)N2CC(C)OC(C)C2)c1 (centres undefined),-0.5%,-3.0,5.4,0.6,4.61µM*,7.31µM*
CCOC(=O)C(C#N)C(=N)C1C(=O)OC2CCCCC21 (centres undefined),nt,19.4,-2.2,7.1,-19.5%,-1.4%
CC1CCN(c2oc(-c3cccs3)nc2S(=O)(=O)c2ccc(Cl)cc2)CC1,2.1%,nt,nt,nt,13µM*,?
Cc1ccc(NS(=O)(=O)c2ccc(Cl)c(C(=O)Nc3ccccc3-c3nc4ccccc4[nH]3)c2)cc1C,5.8%,-12.8,-1.2,-4.0,8.2µM*,7.31µM*
COc1cccc(CN(C)CC(=O)Nc2c(C)cccc2C(C)C)c1,7.7%,-28.5,1.8,-5.4,?,?
CCc1nc2c(c(=O)c3ccccc3n2C)c(=O)n1C1CCCCCC1,2.7%,-7.0,2.8,0.6,16.4µM*,?
Cc1ccc(C(=O)CCS(=O)(=O)c2ccc(F)cc2)cc1,2.6%,-27.6,-1.1,6.5,2.91µM*,4.61µM*
COc1ccccc1CNC(=O)CSc1ncc2c(n1)-c1ccccc1N(Cc1ccc(C)cc1)S2(=O)=O,1.8%,nt,nt,nt,11.6µM*,?
CCn1c(O)c(/C=N/N=C/c2ccccc2)c2ccc(C3=NNC(=O)CC3)cc21,-2.2%,?,-4.8,-18.9,18.4µM*,?
CCCC(C(=O)NC(C)(C)C)N(CC1CCCO1)C(=O)c1snc(C(N)=O)c1N (centres undefined),8.0%,-8.3,-7.9,4.9,-3.8%,17.9%
CC(C)(C)C(=O)[C@@H]1[C@@H]2C(=O)N(c3ccc4c(c3)OCCO4)C(=O)[C@@H]2C2c3ccccc3C=CN21 (some centres undefined),5.9%,-5.2,-16.0,-5.4,23.1µM*,?
Cc1c(N2C(=O)/C(=C\C3CC=CCC3)SC2=S)c(=O)n(-c2ccccc2)n1C (centres undefined),-2.6%,-101.4*,-2.1,-0.2,?,?
